PLK1 PBD inh: blocks phosphopeptide binding to human PLK1 polo-box domain | P53350 | AID 720504 | Potency, µM, usual class: inhibitors | Plk1 PBD binding of FITC phosphopeptide, fluorescence polarization | 360,000 compounds, 2.8% hits; further: series mostly up to about 57 µM; nearly all actives have a fitted effect of over 65% in size
Target sequence (P53350 whole entry, looked up, the tested form may be a part): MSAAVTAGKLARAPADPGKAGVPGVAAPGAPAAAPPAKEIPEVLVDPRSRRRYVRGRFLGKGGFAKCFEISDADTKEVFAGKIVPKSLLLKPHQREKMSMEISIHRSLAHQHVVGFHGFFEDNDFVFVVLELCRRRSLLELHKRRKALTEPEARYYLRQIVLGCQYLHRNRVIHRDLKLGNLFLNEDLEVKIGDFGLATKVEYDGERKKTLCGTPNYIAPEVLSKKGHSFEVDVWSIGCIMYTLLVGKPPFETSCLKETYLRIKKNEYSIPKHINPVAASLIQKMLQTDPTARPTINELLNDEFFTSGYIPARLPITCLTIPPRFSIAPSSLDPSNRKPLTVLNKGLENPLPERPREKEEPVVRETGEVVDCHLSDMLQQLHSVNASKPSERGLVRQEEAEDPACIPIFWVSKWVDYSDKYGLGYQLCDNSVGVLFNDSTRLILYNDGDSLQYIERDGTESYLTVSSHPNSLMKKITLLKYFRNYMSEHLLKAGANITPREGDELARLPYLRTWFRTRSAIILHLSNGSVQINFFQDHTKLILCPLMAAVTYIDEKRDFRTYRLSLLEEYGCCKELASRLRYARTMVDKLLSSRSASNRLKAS
KAT2A inh: GCN5L2 (KAT2A) acetyltransferase inhibition; GCN5L2 HAT assay, ThioGlo1 CoA-SH fluorescence; Potency, µM (top dose mostly 58.9 µM), actives largely listed as inhibitors; Q92830; AID 504327; 390,000 compounds, 0.21% hits
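Titration-based screen in which CoA formation is detected via maleimide probe ThioGlo1 (50uM) turning fluorescent on thiol reaction; substrates H3(1-25) 75uM and acetyl-CoA 70uM, GCN5L2 20nM, 20 min incubation at room temperature.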
Mito fusion yeast: mitochondrial division inhibition or fusion activation | Potency, µM (doses to about 46.1 µM), usual class: activators | S. cerevisiae fusion-defective mutant growth rescue, CellTiterGlo 48 h | 320,000 compounds, 0.23% hits; further: nearly all actives have a fitted effect of over 45% in size
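Luminescent cell viability in 1536-well qHTS format served as the measure of rescued growth in ts fusion-mutant S. cerevisiae cultured on non-fermentable YPEG for 48 hours at 37C.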
VDR inhibitor: inhibitors of human vitamin D receptor; VDR-SRC2-3 peptide fluorescence polarization, 2 h; Potency, µM, actives largely listed as inhibitors; 400,000 compounds, 0.93% hits; P11473
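Fluorescence polarization assay of small-molecule disruption of VDR binding to coregulator peptide SRC2-3. Compounds and controls pin-transferred, then read after 2 h incubation at ambient room temperature.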
PKM2 act: activators of human pyruvate kinase M2; P14618; purified PKM2, Kinase-Glo ATP luminescence, activation; response scale: 0% is enzyme alone, no compound; Potency, µM (series often up to 57.5 µM), actives largely listed as activators; 260,000 compounds, 0.34% hits; further: nearly all actives have a fitted effect of over 55% in size
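ATP formation by purified human PK-M2, quantified via coupled luciferase luminescence after 1 h at room temperature with 0.1 mM ADP and 0.5 mM PEP final.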
GLS inh: inhibitors of human glutaminase (GLS); 410,000 compounds, 0.21% hits; O94925; GLS enzymatic activity, qHTS titration; Potency, µM (titrated, usually from 45.5 µM), hits mostly inhibitors
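hKGA; 45 mM KH2PO4 pH 8.2 + 0.02% Tween-20; cpd via pin tool; 1 mM Gln soln; GluOx/HRP/Amplex Red; RT 30 min; fluor. t0 & final.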
TbPYK inh: Trypanosoma brucei pyruvate kinase inhibition, cherry-pick confirmation. shares compounds with PLK1 PBD inh. recombinant TbPYK, Kinase-Glo ATP luminescence. Potency, µM (highest dose often 76.9 µM), actives largely listed as inhibitors. 890 compounds, 67% hits; further: nearly all actives have a fitted effect of over 70% in size
TbPYK orthogonal: TbPYK inhibition, orthogonal confirmation; shares compounds with PLK1 PBD inh; recombinant TbPYK, ADP-Glo luminescence, 60 min; Potency, µM (highest dose often 76.9 µM), actives largely listed as inhibitors; 890 compounds, 62% hits; AID 720584; further: nearly all actives have a fitted effect of over 75% in size
Large screens that a line does not name were inactive (follow-up assays come after a bar, where shown). This is a sample that favours compounds with a hit; in the whole collection about 3.4% have one here. The call rests on the fitted dose curve; in most records, active means well fitted curve in the direction sought with a large enough effect; inconclusive means small, poorly fitted or top-dose-only effect, or another doubt; inactive means no such curve, though single readings can be large; an effect the other way counts as inactive or inconclusive.

C[C@]12CC[C@H]3[C@@H](CCC4=CC(=O)CC[C@@H]43)[C@@H]1CC[C@@H]2O	none (no result: Mito fusion yeast, PKM2 act)
CSc1ncc(/C=C2/C(=O)NC(=O)N(C)C2=O)cn1	PLK1 PBD inh 10.6µM, VDR inhibitor inconclusive | TbPYK inh inconclusive | TbPYK orthogonal inconclusive
CN(C)c1ccc(/C=C/C=C2/C(=O)NC(=O)N(c3ccccc3)C2=O)cc1	PLK1 PBD inh inconclusive | TbPYK inh 25.1µM | TbPYK orthogonal inactive
O=C1CCN(Cc2ccc(Cl)cc2)N1	none (no result: PKM2 act)
O=[As]O[As]=O (centres undefined)	none (no result: PLK1 PBD inh, Mito fusion yeast, PKM2 act)
CC1O[C@@H](OC2CC[C@@]3(C=O)C4CC[C@]5(C)C(C6=CC(=O)OC6)CC[C@@]5(O)C4CC[C@]3(O)C2)C(O)C(O)C1O (some centres undefined)	none (no result: PLK1 PBD inh, Mito fusion yeast, PKM2 act, GLS inh)
COC(=O)CCCc1[se]c2ccccc2c1I	none (no result: PLK1 PBD inh, Mito fusion yeast, PKM2 act, GLS inh)
C[C@]12CC[C@@H]3c4cc(O)c(O)cc4CC[C@H]3[C@@H]1CC[C@@H]2O	PLK1 PBD inh 21.2µM, PKM2 act inconclusive, GLS inh 8.91µM | TbPYK inh 2.24µM | TbPYK orthogonal 3.55µM
C[C@]12CC[C@@H]3c4ccc(O)c(O)c4CC[C@H]3[C@@H]1CC[C@@H]2O	PLK1 PBD inh inconclusive, PKM2 act inconclusive, GLS inh inconclusive | TbPYK inh 10µM | TbPYK orthogonal 10µM
NC1=N[C@H](O)[C@H]2C3O[C@]4(O)O[C@H](C(O)[C@@]2(N1)[C@@H]4O)C3(O)CO (some centres undefined)	none (no result: PLK1 PBD inh, Mito fusion yeast, PKM2 act, GLS inh)

Screens: PubChem, National Center for Advancing Translational Sciences (NCATS)
